# Assay results: the supplement of paper PMC10849652
# About 8,800 targets were measured; listed, in parts, are those with a hit and a random draw of the rest. About 0.5% of all pairs of compound and target were hits. Unmarked numbers belong to inactive results.
# What was measured:
# Assay in all cases: log2 fold change, soluble protein after heating vs DMSO (PISA); higher = thermal stabilisation; K562 lysate, 10 uM; active = over 0.2 and 3.5 SD of the protein, either way, in both replicates (recomputed)
# [1] = compound: C=CC(=O)N1CCC[C@@H](n2nc(-c3ccc(Oc4ccccc4)cc3)c3c(N)ncnc32)C1 [ibrutinib]
# Outline: (§1)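 Log-two fold change in thermal stability relative to solvent controls is reported from duplicates. For each sample, crude K562 extract from dounce-homogenised pellets in PBS pH 7.4 with 1 mM MgCl2, at 1 mg/mL protein, was treated with 10 μM compound for 30 min. Aliquots heated for 3 min across 48°C-58°C were pooled, brought to 0.5% NP-40 at 4°C and cleared at 21,000xg for 90 min. The supernatant was quantified by TMTpro 16plex LC-MS/MS with channel sums equalised.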
# [2] = compound: CC(=O)c1cnc2ccc(-c3cc(Cl)c(O)c(Cl)c3)nc2c1N[C@H]1CC[C@H](CN(C)C)CC1
# Outline: as §1
# [3] = compound: CC(C)(C)Cn1c(N)nc2ccc(-c3[nH]c(C(C)(C)C)nc3-c3ccc(F)cc3)nc21 [ralimetinib]
# Outline: as §1
# [4] = compound: CC(C)(O)CC(=O)NCCn1ccc2ncnc(Nc3ccc(Oc4cccc(C(F)(F)F)c4)c(Cl)c3)c21
# Outline: as §1
# [5] = compound: CC(C)C1=C2N=C(C=C(N2N=C1)NCC3=CC=CC=C3)NCCCCCCN
# Outline: as §1
# [6] = compound: CC1=C(C(CC(=O)N1)C2=CC=C(C=C2)C(F)(F)F)C(=O)NC3=C(C=C4C(=C3)C=NN4)F
# Outline: as §1
# [7] = compound: CC1=C(C2=C(C=C1)C(=O)C3=CC=CC=C3N2CCCN)C
# Outline: as §1
# [8] = compound: CC1=C(C=C(C=C1)NC(=O)C2=CC(=CC=C2)C(C)(C)C#N)NC3=CC4=C(C=C3)N=CN(C4=O)C
# Outline: as §1
# [9] = compound: CC1=C(C=C(C=C1)NC(=O)C2=CC(=CC=C2)N(C)C)NC(=O)C3=CC=C(C=C3)O
# Outline: as §1
# [10] = compound: CC1=CC=C(C=C1)SC2=C3C=C(SC3=CN=C2)C(=O)N
# Outline: as §1
# [11] = compound: CCCS(=O)(=O)Nc1ccc(F)c(C(=O)c2c[nH]c3ncc(-c4ccc(Cl)cc4)cc23)c1F [vemurafenib]
# Outline: as §1
# [12] = compound: CCCS(=O)(=O)Nc1ccc(F)c(C(=O)c2c[nH]c3ncc(Cl)cc23)c1F
# Outline: as §1
# [13] = compound: CCN(CCCOc1ccc2c(Nc3cc(CC(=O)Nc4cccc(F)c4)[nH]n3)ncnc2c1)CCOP(=O)(O)O [barasertib]
# Outline: as §1
# [14] = compound: CC[C@@H]1C(=O)N(C)c2cnc(Nc3ccc(C(=O)NC4CCN(C)CC4)cc3OC)nc2N1C1CCCC1
# Outline: as §1
# [15] = compound: CC[C@@H]1C(=O)N(C)c2cnc(Nc3ccc(C(=O)N[C@H]4CC[C@H](N5CCN(CC6CC6)CC5)CC4)cc3OC)nc2N1C(C)C [volasertib]
# Outline: as §1
# [16] = compound: CCn1c(C(=O)N(C2CC2)C2CC2)cc2c3c(ncn3C)c(Nc3cc(C)n(C)n3)nc21
# Outline: as §1
# [17] = compound: CCn1cc(-c2ccnc3[nH]c(-c4cccc(CN(C)C)c4)cc23)c(-c2ccc(NC(=O)N(C)C)cc2)n1
# Outline: as §1
# [18] = compound: CN1CCC(CNc2ccc3ncc(-c4cccc(OC(F)(F)F)c4)n3n2)CC1
# Outline: as §1
# [19] = compound: CN1CCN(CCOc2cc(OC3CCOCC3)c3c(Nc4c(Cl)ccc5c4OCO5)ncnc3c2)CC1 [saracatinib]
# Outline: as §1
# [20] = compound: CN1CCN(c2nc(C3=C(c4c[nH]c5ccccc45)C(=O)NC3=O)c3ccccc3n2)CC1 [sotrastaurin]
# Outline: as §1
# Sequence of UniProt Q9BXW6 (Q9BXW6 whole entry, looked up): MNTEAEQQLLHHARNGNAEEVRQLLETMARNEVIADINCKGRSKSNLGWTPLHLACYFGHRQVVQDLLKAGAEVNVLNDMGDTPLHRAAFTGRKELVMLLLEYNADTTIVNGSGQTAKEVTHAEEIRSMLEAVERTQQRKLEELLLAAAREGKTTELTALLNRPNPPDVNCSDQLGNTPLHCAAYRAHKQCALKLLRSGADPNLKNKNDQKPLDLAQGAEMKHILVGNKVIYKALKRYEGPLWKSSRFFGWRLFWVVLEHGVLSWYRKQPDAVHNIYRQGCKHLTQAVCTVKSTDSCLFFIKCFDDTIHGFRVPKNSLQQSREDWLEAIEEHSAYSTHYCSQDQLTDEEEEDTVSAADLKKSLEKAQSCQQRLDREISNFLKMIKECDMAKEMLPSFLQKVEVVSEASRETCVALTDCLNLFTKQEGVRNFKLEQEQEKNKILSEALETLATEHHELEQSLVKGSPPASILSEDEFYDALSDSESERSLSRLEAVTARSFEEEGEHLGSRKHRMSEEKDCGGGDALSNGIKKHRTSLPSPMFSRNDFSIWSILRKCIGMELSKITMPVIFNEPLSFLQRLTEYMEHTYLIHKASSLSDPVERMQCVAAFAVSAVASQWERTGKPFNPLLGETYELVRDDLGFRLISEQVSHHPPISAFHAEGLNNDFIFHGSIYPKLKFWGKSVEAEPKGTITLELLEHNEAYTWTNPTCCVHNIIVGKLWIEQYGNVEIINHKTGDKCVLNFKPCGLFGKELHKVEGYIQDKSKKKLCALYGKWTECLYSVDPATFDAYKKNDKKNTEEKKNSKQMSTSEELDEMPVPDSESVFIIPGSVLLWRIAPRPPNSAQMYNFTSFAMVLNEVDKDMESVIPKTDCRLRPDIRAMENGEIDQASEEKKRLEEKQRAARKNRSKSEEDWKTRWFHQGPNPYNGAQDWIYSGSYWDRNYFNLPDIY
# Sequence of UniProt O94916 (O94916 whole entry, looked up): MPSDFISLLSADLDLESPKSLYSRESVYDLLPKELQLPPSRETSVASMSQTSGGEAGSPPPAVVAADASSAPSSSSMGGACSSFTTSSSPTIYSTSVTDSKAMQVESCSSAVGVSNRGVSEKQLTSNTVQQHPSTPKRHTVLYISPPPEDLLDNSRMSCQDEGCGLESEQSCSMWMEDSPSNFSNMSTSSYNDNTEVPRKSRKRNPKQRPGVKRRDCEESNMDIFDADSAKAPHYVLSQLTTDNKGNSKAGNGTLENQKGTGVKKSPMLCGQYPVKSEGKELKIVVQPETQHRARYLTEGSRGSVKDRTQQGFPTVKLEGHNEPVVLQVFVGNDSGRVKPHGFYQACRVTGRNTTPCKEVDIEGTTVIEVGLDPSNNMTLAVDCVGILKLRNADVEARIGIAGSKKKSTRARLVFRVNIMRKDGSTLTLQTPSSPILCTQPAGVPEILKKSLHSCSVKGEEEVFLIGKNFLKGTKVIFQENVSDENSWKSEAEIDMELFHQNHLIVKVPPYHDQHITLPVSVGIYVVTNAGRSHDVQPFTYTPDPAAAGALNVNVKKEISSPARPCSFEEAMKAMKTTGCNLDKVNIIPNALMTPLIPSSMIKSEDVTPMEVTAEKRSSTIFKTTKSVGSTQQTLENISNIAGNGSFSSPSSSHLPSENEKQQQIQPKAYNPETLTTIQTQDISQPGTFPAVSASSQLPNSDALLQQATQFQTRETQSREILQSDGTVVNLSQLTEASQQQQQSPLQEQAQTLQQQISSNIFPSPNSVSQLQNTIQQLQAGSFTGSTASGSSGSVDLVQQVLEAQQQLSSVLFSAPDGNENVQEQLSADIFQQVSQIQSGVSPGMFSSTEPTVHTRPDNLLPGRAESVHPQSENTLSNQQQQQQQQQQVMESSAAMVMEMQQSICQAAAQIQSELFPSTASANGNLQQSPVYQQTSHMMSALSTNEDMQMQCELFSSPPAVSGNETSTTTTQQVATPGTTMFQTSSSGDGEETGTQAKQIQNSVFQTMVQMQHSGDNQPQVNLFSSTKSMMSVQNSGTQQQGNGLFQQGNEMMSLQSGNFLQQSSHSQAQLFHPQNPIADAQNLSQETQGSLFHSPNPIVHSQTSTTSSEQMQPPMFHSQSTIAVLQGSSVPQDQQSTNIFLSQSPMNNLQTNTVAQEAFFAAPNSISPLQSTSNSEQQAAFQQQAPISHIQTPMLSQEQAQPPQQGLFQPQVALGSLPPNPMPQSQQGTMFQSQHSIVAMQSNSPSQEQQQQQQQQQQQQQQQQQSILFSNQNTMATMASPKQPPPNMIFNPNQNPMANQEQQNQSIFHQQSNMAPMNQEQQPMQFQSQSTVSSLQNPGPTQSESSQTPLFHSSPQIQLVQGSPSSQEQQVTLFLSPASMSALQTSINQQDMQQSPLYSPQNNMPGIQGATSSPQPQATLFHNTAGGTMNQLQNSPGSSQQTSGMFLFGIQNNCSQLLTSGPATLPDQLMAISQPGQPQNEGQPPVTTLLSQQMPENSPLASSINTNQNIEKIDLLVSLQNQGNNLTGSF
# Sequence of UniProt B2RTY4 (B2RTY4 whole entry, looked up): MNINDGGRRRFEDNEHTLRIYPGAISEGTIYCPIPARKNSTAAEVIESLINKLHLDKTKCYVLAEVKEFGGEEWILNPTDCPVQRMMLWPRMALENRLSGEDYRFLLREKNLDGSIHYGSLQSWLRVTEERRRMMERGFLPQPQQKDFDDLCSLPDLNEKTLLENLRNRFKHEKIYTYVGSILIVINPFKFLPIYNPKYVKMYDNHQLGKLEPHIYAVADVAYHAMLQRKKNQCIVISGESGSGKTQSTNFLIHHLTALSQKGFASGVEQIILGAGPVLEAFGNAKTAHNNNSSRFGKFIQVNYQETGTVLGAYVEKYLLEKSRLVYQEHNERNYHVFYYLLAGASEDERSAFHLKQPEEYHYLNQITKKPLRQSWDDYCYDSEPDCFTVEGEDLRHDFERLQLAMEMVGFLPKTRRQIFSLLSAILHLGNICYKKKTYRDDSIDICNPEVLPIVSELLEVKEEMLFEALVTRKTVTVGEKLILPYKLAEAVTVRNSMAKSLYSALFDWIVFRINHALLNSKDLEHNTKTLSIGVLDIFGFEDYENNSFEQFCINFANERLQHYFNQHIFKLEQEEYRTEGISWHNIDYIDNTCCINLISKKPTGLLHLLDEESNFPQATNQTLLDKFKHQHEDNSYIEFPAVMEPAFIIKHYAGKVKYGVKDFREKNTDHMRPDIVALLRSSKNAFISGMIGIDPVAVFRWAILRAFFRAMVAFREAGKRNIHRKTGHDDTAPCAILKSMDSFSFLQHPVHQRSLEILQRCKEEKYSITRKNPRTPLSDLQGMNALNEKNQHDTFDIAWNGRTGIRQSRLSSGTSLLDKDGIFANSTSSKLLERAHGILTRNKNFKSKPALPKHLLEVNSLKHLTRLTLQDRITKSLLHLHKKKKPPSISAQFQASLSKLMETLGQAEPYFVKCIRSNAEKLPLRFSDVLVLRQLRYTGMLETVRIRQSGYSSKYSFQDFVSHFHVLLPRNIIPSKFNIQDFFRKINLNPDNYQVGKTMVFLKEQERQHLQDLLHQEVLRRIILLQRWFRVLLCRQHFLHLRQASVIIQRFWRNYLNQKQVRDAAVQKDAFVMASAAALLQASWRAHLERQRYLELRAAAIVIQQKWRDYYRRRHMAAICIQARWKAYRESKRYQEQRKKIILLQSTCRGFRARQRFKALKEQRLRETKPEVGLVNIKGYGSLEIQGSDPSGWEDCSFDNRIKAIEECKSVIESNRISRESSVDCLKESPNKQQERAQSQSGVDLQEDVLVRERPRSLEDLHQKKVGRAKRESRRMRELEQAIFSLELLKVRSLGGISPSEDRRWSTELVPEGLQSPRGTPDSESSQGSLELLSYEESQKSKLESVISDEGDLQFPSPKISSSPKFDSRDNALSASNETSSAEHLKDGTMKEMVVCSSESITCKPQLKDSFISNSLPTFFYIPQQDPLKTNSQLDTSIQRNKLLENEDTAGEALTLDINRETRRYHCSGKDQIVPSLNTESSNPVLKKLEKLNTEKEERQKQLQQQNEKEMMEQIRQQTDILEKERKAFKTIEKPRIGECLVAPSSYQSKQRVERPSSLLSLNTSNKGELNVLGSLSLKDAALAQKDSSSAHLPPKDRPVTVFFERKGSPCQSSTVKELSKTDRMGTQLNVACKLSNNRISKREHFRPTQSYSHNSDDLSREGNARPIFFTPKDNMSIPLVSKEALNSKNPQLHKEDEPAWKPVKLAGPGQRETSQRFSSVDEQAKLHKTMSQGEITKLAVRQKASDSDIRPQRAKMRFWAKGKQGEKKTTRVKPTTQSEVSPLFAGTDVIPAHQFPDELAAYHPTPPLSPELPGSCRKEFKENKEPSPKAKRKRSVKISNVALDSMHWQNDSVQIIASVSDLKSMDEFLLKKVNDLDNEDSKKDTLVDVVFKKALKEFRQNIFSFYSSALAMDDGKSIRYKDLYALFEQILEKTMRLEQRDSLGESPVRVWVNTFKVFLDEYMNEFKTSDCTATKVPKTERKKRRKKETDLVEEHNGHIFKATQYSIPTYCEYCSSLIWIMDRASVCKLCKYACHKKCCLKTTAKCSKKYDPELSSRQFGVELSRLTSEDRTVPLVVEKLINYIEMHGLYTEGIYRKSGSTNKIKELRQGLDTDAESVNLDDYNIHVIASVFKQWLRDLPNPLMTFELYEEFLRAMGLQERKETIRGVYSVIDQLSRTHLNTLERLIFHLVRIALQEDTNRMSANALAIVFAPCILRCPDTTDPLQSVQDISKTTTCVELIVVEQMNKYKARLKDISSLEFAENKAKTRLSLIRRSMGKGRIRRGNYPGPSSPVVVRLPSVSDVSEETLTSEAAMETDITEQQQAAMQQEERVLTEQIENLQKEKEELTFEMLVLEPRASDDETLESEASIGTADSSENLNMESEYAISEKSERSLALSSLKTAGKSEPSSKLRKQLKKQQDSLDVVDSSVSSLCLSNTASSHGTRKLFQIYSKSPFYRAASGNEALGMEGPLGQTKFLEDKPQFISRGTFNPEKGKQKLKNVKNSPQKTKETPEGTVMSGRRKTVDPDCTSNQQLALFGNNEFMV
Target,log2 fold change [1],log2 fold change [2],log2 fold change [3],log2 fold change [4],log2 fold change [5],log2 fold change [6],log2 fold change [7],log2 fold change [8],log2 fold change [9],log2 fold change [10],log2 fold change [11],log2 fold change [12],log2 fold change [13],log2 fold change [14],log2 fold change [15],log2 fold change [16],log2 fold change [17],log2 fold change [18],log2 fold change [19],log2 fold change [20]
NELFA (UniProt Q9H3P2),0,0.001,-0.038,0.003,-0.012,0.008,0.008,-0.022,-0.04,-0.024,0.015,0.02,-0.005,-0.016,-0.083,0.007,0.037,-0.037,-0.013,0.029
NACC1 (UniProt Q96RE7),-0.015,-0.001,0.009,-0.003,-0.014,0.039,-0.016,-0.022,0.009,-0.022,-0.039,-0.003,0.039,-0.027,0.008,0.004,-0.059,-0.003,-0.016,0.034
PARP14 (UniProt Q460N5),0.029,-0.051,-0.03,0.015,0.074,0.049,0.011,-0.007,0.002,-0.135,0.067,0.062,0.038,0.007,0.001,0.003,-0.08,0.075,0.119,-0.058
NFAT5 isoform 5 (UniProt O94916),-0.027,-0.029,-0.017,0.129,0.003,0.112,-0.008,-0.081,-0.004,0.032,0.019,-0.007,-0.041,0.043,-0.016,0.042,-0.003,0.044,0.038,0.044
OSBPL6 isoform 5 (UniProt Q9BZF3),0.118,-0.031,0.23,-0.042,0.098,-0.032,0.016,0.015,-0.013,0.01,-0.026,-0.021,-0.015,-0.052,-0.072,0.015,-0.004,0.084,-0.009,-0.035
NSUN2 (UniProt Q08J23),0.014,0.011,0.023,0.015,0.006,0.008,0.006,-0.035,0.033,0.017,0.028,0.004,-0.006,-0.032,0.004,0.037,0.081,-0.022,0.006,0.005
PANK2 (UniProt Q9BZ23),-0.056,0.001,-0.069,-0.047,,-0.073,-0.126,-0.046,-0.002,0.023,0.093,-0.036,-0.047,0.011,-0.086,0.002,-0.167,-0.057,0.068,0.027
MYLK (UniProt Q15746),0.099,0.226,,,,0.061,,0.228,,0.004,-0.254,-0.022,-0.097,-0.675 (active),-0.053,,-0.169,0.014,,-0.084
MTHFD1 (UniProt V9GZ32),,0.045,,,,-0.18,,,,0.088,,0.008,,,-0.145,,,,,
OSBPL1A (UniProt Q9BXW6),0.019,-0.002,,,0.116,0.152,-0.069,0.012,,-0.028,,0.028,0.007,,0.019,,-0.095,0.05,0.013,0.038
NUB1 isoform 2 (UniProt Q9Y5A7),,,,,,,,0.075,,,,,,,,,,,,-0.003
NPLOC4 (UniProt I3L3I1),-0.022,,,,,,-0.169,0.447,,,,,0.125,0.104,,,,,0.152,-0.108
NEXN (UniProt Q0ZGT2),0.173,-0.008,0.257,0.057,0.066,-0.012,-0.065,,0.101,-0.017,0.073,0.218,0.101,-0.132,0.051,0.075,-0.231,0.209,0.026,
MXRA7 (UniProt P84157),,-0.234,0.108,0.027,-0.057,-0.074,0.024,0.021,0.045,-0.023,-0.134,0.094,,-0.006,0.054,0.049,-0.182,0.167,0.02,-0.064
NOCT (UniProt Q9UK39),,0.001,0.068,-0.06,0.014,0.004,0.114,-0.012,-0.066,0.064,,-0.04,,0,0.02,0.004,,,-0.103,-0.073
MYO9A isoform 4 (UniProt B2RTY4),-0.057,0.016,0.022,0.068,0.03,-0.031,-0.142,-0.037,0.043,-0.005,0.248 (active),0.023,0.053,,-0.028,-0.019,-0.021,0.002,-0.068,0.093
NAA16 (UniProt Q6N069),-0.047,0.097,-0.179,0.085,,0.092,0.105,,0.147,0.062,0.902 (active),-0.048,0.246,-0.049,-0.078,0.057,,,-0.012,
MYBL2 (UniProt P10244),,,0,0.02,-0.008,,0.057,0.048,-0.013,,-0.07,,,0.013,,0.069,0.217,-0.296,0.057,0.043
NUMB isoform 2 (UniProt P49757),,,0.059,0.12,,0.154,-0.245,,-0.062,,,,,,,-0.146,,,-0.04,
NDUFAF5 (UniProt Q5TEU4),-0.007,0.021,-0.011,-0.008,-0.029,,0.043,0.076,-0.026,-0.048,-0.015,0.007,-0.032,0.127,0.04,-0.103,-0.052,0.035,0.179,0
